DRD3 agonist: activates the human D3 dopamine receptor | P35462 | D3R DiscoveRx beta-arrestin cells, luminescence, 90 min | max activation, % | 410,000 tested, 0.58% active; in the data active = max activation above about 30%; also: 0% is about no effect
Target sequence (P35462 whole entry, looked up): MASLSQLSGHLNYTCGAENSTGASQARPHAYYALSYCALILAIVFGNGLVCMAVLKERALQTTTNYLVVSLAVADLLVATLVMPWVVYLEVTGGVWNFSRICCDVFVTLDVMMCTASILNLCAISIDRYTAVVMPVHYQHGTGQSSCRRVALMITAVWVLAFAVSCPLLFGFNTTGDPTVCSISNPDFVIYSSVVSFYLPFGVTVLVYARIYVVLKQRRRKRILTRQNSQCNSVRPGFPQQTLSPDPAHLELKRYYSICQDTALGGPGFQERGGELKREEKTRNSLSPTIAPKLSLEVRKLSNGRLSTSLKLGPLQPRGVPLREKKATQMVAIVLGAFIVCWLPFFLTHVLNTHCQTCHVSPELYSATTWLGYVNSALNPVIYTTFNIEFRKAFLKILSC
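Cells at 1500/well, incubated overnight, then treated with pinned compounds (dopamine as control) for 90 min at 37 degrees C. DiscoveRx reagent added for 30 - 60 minutes at room temperature; luminescence read.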
MCF10A rereplic: induces DNA re-replication in MCF 10a normal breast cells. Potency, µM (titrated, usually from 46.1 µM), without a hit: top-dose activity, positive = re-replication, actives largely listed as activators. 350,000 tested, 2.9% active. AID 624296. MCF 10A DNA re-replication, Hoechst nuclear intensity, 48 h; also: potency is read from the fitted curve at half-maximal effect; % of control where 0% means no effect; nearly all actives have a fitted effect of over 50% in size
KB-3-1 cytotox: KB-3-1 parental cell cytotoxicity; KB-3-1 viability, CellTiter-Glo ATP luminescence, 72 h; Potency, µM (top dose mostly 46.1 µM), hits mostly cytotoxic; 400,000 tested, 1.4% active; AID 1347075; also: potency is read from the fitted curve at half-maximal effect; % is scaled to controls: 0 for no effect and ±100 for the full control effect; nearly all actives have a fitted effect of over 60% in size
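Screening of KB-3-1 cells (DMEM, 10% FBS, phenol-red free) ran from lowest to highest compound concentration; after 72 h at 37 °C viability was read luminescently and curves fitted.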
KB-V1 MDR tox: kills drug-selected multidrug resistant KB-V1 cells. KB-V1 MDR cells viability, CellTiter-Glo, 72 h. Potency, µM (titrated, usually from 46.1 µM), hits mostly cytotoxic. 400,000 tested, 3.4% active. AID 1347076; also: potency is read from the fitted curve at half-maximal effect; % is scaled to controls: 0 for no effect and ±100 for the full control effect; nearly all actives have a fitted effect of over 60% in size
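Cytotoxicity via CellTiter-Glo luminescence after 72 h compound exposure at 37 degrees C. Cells: drug-selected KB-V1 line, DMEM phenol-red free plus 10% FBS. Compounds tested at multiple concentrations; normalized data fitted to concentration-effect curves.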
SW480 rerep: induces DNA re-replication in SW480 colon adenocarcinoma cells. SW480 DNA re-replication, Hoechst DNA content imaging, 48 h. Potency, µM (titrated, usually from 46.1 µM), inactives show at the highest dose re-replication activation, usual class: activators. 340,000 tested, 1.8% active. AID 624297; also: potency is read from the fitted curve at half-maximal effect; % of control where 0% means no effect; nearly all actives have a fitted effect of over 55% in size
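Cells (250 per well) received 23 nL compound or DMSO by pin tool and were kept 48 hr at 37 C, 5% CO2. Nuclei were then stained with Hoechst for 40 min and scanned for DNA content.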
D3 antag: D3 dopamine receptor (human) antagonism; P35462; D3R cells, DiscoveRx beta-arrestin luminescence, antagonist mode; active compounds read low; max response, negative = inhibition, %; 360,000 tested, 2.5% active; in the data active = max response below about -50%; inconclusive = no clear call, values can overlap the other calls; also: % is scaled to controls: 0 for no effect and ±100 for the full control effect
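Cells expressing the human receptor were seeded at 1500 cells/well, incubated overnight at 37 degrees C in 5% CO2, then exposed to library compounds with dopamine controls for 90 minutes at 37 degrees C before luminescent detection.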
An asterisk follows results filed as active; i = inactive; u = inconclusive; x = no result given; ! = not active in a repeat; [ ] = another dose, or the depositor's remark. Only some compounds are listed: those with a hit (about 8.9% of all), similar ones and a draw of the others. Unless noted, calls follow the shape of the dose curve; as a rule, active = well fitted curve in the direction sought with a large enough effect; inconclusive = small, poorly fitted or top-dose-only effect, or another doubt; inactive = no such curve, though single readings can be large; an effect the other way counts as inactive or inconclusive.

SMILES	DRD3 agonist	MCF10A rereplic	KB-3-1 cytotox	KB-V1 MDR tox	SW480 rerep	D3 antag
CC(O)CNCCOc1ccccc1OCc1ccccc1 (centres undefined)	-15	3%	i	i	1%	-80*
Cc1ccc(S(=O)(=O)N2CCN(C(C)C(=O)Nc3ccccc3-c3ccccc3)CC2)cc1 (centres undefined)	5	4%	i	3.7µM*	-30%	-6
CCCCc1ccc(/C(C)=N/Nc2cc(N3CCOCC3)nc(C)n2)cc1	7	21µM*	i	u	u	4
CCOc1ccc2[nH]c(=O)c(CN(Cc3ccc(F)cc3)C(=O)c3ccco3)cc2c1	10	u	16µM*	15µM*	u	-14
O=C(CC(=O)c1cc(Cl)ccc1O)c1ccccc1	4	21µM*	u	u	u	13
Cc1[nH]nc(N=CC2=C(O)CC(C)(C)CC2=O)c1-c1ccccc1	4	18%	u	23µM*!	-4%	-2
Cc1ccc(CN(C(=O)COc2ccc(C(C)C)cc2)C2CCS(=O)(=O)C2)o1 (centres undefined)	-16	x	i	i	x	x
CCCSC1=NC2(CCN(C(=O)NC3CCCCC3)CC2)N=C1c1ccc(OC)cc1	-4	x	i	i	x	x
Cc1ccc(Cn2ccc(NC(=O)c3noc4c3CCCCC4)n2)cc1	9	18%	u	5.2µM*	5%	1
C[C@]12C=CC(=O)N[C@@H]1CC[C@@H]1[C@@H]2CC[C@]2(C)[C@@H](C(=O)Nc3cc(C(F)(F)F)ccc3C(F)(F)F)CC[C@@H]12	-17	x	x	x	x	x
COc1ccc(CNC(=O)CCS(=O)(=O)c2cc(Br)cc3c2N(C(C)=O)C(C)C3)cc1 (centres undefined)	-4	x	i	i	x	x
c1ccc(OCc2nnc3sc(C4COc5ccccc5O4)nn23)cc1 (centres undefined)	2	10%	i	i	1%	4
COc1cccc(C(=O)NCC(c2ccc(N(C)C)cc2)N2CCCC2)c1OC (centres undefined)	-20	x	i	i	x	x
COc1ccc(N=c2oc3c(OC)cccc3cc2C(=O)NCc2ccco2)cc1OC	33*	u	i	u	4%	18
O=S(=O)(/C=C/C=C/S(=O)(=O)c1ccccc1)c1ccccc1	-31	u	6.5µM*	i	u	-101*
CC(=O)Oc1ccc(Cn2c(C)c(C(=O)N(C)Cc3ccc(F)cc3)sc2=O)cc1	0	x	u	u	x	-30
COc1ccc(OCCN2CCC(C(=O)NC(c3ccsc3)c3ccccc3C)CC2)cc1 (centres undefined)	-10	x	i	i	x	-12
CN(C)C(=S)N=c1ssc(=S)n1Cc1cccnc1	6	12µM*	u	u	18µM*	30
COC(=O)[C@@]1(Cc2ccccc2)[C@@H]2C(=CC(=O)[C@H]2CC(=O)C(=O)N(C)C)CN1C(=O)c1ccccc1	-20	26µM*	21µM*	i	u	-51*
O=C(N[C@@H](Cc1ccccc1)C(=O)OCc1ccccc1)c1nc[nH]c1C(=O)NCc1ccccc1	5	10%	i	i	1%	-75*
COC(=O)c1ccc(NC(=O)CSc2nc(C)cc(C)c2C(=O)Nc2ccccc2)cc1	5	x	i	i	x	x
Cc1ccc(C)c(NC(=O)CSc2c3c(nc4ccc(Cl)cc24)CCCC3)c1	43*	x	x	x	x	x
CCCCC[C@@H](C)N1C[C@@H](COCc2ccccc2)Oc2cc(N3CC[C@H](O)C3)ccc2S1(=O)=O	5	x	u	i	x	2
COc1cc(/C=C2/C=Cc3ccccc32)ccc1N(C)C	x	x	u	i	x	x
Cc1cc(C2=NNC(=NC3CCCCC3)SC2)c(C)n1-c1c(C)n(C)n(-c2ccccc2)c1=O	3	14%	i	u	11%	-16
SMILES	DRD3 agonist	MCF10A rereplic	KB-3-1 cytotox	KB-V1 MDR tox	SW480 rerep	D3 antag
COc1ccccc1/C=C/C=N/n1c(-c2ccc(F)cc2)n[nH]c1=S	-15	11%	u	u	-2%	-12
COCCNC(=O)c1cnc2sc(N3CCCCC3)nn2c1=O	9	x	i	i	x	x
CCCN1CCN(CCCNC(=O)CCN2C(=O)COc3ccccc32)CC1	-10	0%	i	i	-1%	0
O=C(CNC(=O)c1ccc(Cl)cc1)NC1CCCCC1	-19	1%	i	i	8.2µM*	-59*
CO[C@@H]1CN(C)C(=O)c2cc(NC(=O)NC3CCCCC3)ccc2OC[C@@H](C)N(CC2CCOCC2)C[C@@H]1C	-7	x	i	i	x	-60*
COc1ccc(CCn2c(N)cc(=O)[nH]c2=O)cc1OC	-13	-6%	i	i	-2%	-86*
CC(=O)OCCCNc1cc(SCc2ccco2)c2nonc2c1[N+](=O)[O-]	6	u	i	i	u	-6
COc1ccccc1OCC(=O)Nc1oc(-c2ccccc2)c(-c2ccccc2)c1C#N	10	u	i	u	-7%	68
CC1(C)Cc2c(sc(NC(=O)c3ccc(C(=O)c4ccccc4)cc3)c2C#N)C(C)(C)N1	-19	u	u	i	-1%	-57*
COC(=O)COc1cccc2c(=O)n(CC(=O)NCc3ccc(F)cc3)ccc12	-10	10µM*	1.5µM*	u	5.8µM*	u
CCN(CC)S(=O)(=O)c1ccc(Cl)c(NC(=O)COC(=O)c2ccc(O)cc2)c1	1	4%	i	i	0%	-18
COc1ccc(/C=N/NC(=O)c2cccnc2)cc1COc1ccc([N+](=O)[O-])cc1	-4	u	u	u	u	-7
Cc1ccc(NC(=O)CNc2ccc(Cl)c(Cl)c2)cc1S(=O)(=O)N(C)C	3	13%	u	21µM*	x	27
O=C(NCCCN1CCN(c2ccccc2F)CC1)C1CCC(=O)N1C1CCCC1 (centres undefined)	1	-5%	i	i	-1%	-87*
CCN(C(=O)c1cc2c(s1)-c1c(C)cccc1OC2)c1ccccc1F	-11	x	i	i	x	x
CCC(O)c1cc2c(cc1NC(=O)c1ccccc1F)OCCO2 (centres undefined)	2	x	i	i	x	x
CC(C)N(Cc1nc(-c2ccccc2)no1)C(=O)CN1C(=O)c2ccccc2C1=O	-6	2%	i	10µM*	0%	-13

Source: PubChem
